Test results as given in ChEMBL document CHEMBL1157539, “Thousands of chemical starting points for antimalarial lead identification” (Nature, 2010).
“And” between values parts separate entries of the source, which are not always exact repeats. Equal values may be shown once.

Columns and labels:
Type in all cases: functional
Plasmodium falciparum [1] = assay: GSK_TCMDC: Inhibition of Plasmodium falciparum 3D7 in whole red blood cells, using parasite LDH activity as an index of growth. Test compounds present at 2uM
Plasmodium falciparum [2] = assay: GSK_TCMDC: Inhibition of Plasmodium falciparum Dd2 in whole red blood cells, using parasite LDH activity as an index of growth. Test compounds present at 2uM
HepG2 = assay: GSK_TCMDC: Percent inhibition of human HepG2 cell line. Test compounds present at 10uM.

Row | Structure (SMILES) | Inhibition (Plasmodium falciparum [1]) | Inhibition (Plasmodium falciparum [2]) | Inhibition (HepG2)
1 | CC(=O)Nc1ccc(CN2CCC(N(C)c3cc(NC(=O)c4ccc(F)cc4)ccn3)CC2)cc1.O=C(O)C(F)(F)F | 95% | 5% | 0%
2 | O=C(/C=C/c1cccc(Cl)c1)NC1CCC(CN2CCC(c3c[nH]c4ccccc34)CC2)CC1 (stereo not given) | 100% | 82% and 55% | 35% and 42%
3 | COC(=O)c1ccc(CC(C)NCC(O)c2cccc(C(F)(F)F)c2)cc1 (stereo not given) | 94% and 97% | 73% and 87% | 0%
4 | CN(C)c1cccc(NC(=O)N[C@H]2N=C(c3ccccc3)c3ccccc3N(CC(=O)N3CCCC3)C2=O)c1 | 98% | 98% | 0%
5 | Cc1c(C)c2c(c(C)c1O)CC[C@@](C)(C(=O)NC1CCC(CN3CCC(c4c[nH]c5ccccc45)CC3)CC1)O2 (stereo not given in full) | 92% | 57% | 29%
6 | Cl.N=c1c2c(n(Cc3ccc(Cl)cc3Cl)c3c1CCC3)CCCC2 | 94% | 73% | 0%
7 | CC(=O)Nc1ccc2[nH]cc(C3CCN(CC4CCC(NC(=O)/C=C/c5ccc(Cl)c(Cl)c5)CC4)CC3)c2c1 (stereo not given) | 100% and 90% | 99% and 59% | 10% and 18%
8 | O=C(/C=C/c1ccc(Cl)c(Cl)c1)NC1CCC(CN2CCC(c3c[nH]c4ccccc34)CC2)CC1 (stereo not given) | 100% | 85% | 27%
9 | O=C(/C=C/c1ccc(Cl)c(Cl)c1)N1CCC(CN2CCC(c3c[nH]c4cc(C(F)(F)F)ccc34)CC2)CC1 | 99% | 38% | 6%
10 | CC[C@H]1C[N+]2([O-])CC[C@@H]1C[C@H]2[C@H](O)c1cc(-c2ccccc2)nc2ccc(OC)cc12 | 99% | 97% | 0%
11 | Oc1ccc(CN2CCN(CCOC(c3ccccc3)c3ccc(Cl)cc3)CC2)cc1Cl (stereo not given) | 98% | 97% | 11%
12 | Oc1ccc(Cl)cc1CN1CCC(CCOC(c2ccccc2)c2ccc(Cl)cc2)CC1 (stereo not given) | 98% | 100% | 32%
13 | Oc1ccc2[nH]cc(C3=CCN(Cc4ccccc4)CC3)c2c1 | 94% | 67% | 1%
14 | Cc1[nH]c2cc(F)ccc2c1C1=CCN(CCCCC2(C)C(=O)Nc3ccccc32)CC1 (stereo not given) | 93% | 90% | 13%
15 | COc1cccc(/C=C/C(=O)NC2CCC(CN3CCC(c4c[nH]c5ccccc45)CC3)CC2)c1 (stereo not given) | 100% and 94% | 26% and 38% | 30% and 19%
16 | COc1cccc(CN2CCC(CCOC(c3ccccc3)c3ccc(Cl)cc3)CC2)c1O (stereo not given) | 99% | 100% | 22%
17 | CCc1ccc(CN2CCC(CN(C(=O)c3ccccc3)c3ccc(Cl)cc3)CC2)cc1 | 96% | 95% | 12%
18 | O=C(/C=C/c1cc(F)cc(C(F)(F)F)c1)N1CCC(CN2CCC(c3c[nH]c4ccccc34)CC2)CC1 | 100% | 74% | 32%
19 | C/C=C1/CN2CC[C@H]1C[C@H]2[C@H](O)c1ccnc2ccc(O)cc12 | 99% | 11% | 0%
20 | CCN1CCC(N2CCC(n3c(C)nc4cc(C(F)(F)F)ccc43)CC2)CC1 | 93% | 16% | 6%

Row | Structure (SMILES) | Inhibition (Plasmodium falciparum [1]) | Inhibition (Plasmodium falciparum [2]) | Inhibition (HepG2)
21 | O=C(C=Cc1ccc(-c2ccccc2)cc1)NC1CCC(CN2CCC(c3c[nH]c4ccccc34)CC2)CC1 (stereo not given) | 100% | 85% and 98% | 97% and 43%
22 | Cn1nc(-c2ccc(S(=O)(=O)N3CCC(CN4CCC(c5c[nH]c6ccccc56)CC4)CC3)s2)cc1C(F)(F)F | 93% | 48% | 16%
23 | O=C(/C=C/c1ccc(Cl)c(Cl)c1)NCCC1CCC(N2CCC(c3c[nH]c4ccc(O)cc34)CC2)CC1 (stereo not given) | 100% | 3% | 19%
24 | Cc1cc(CN2CCN(CCOC(c3ccccc3)c3ccccc3)CC2)ccc1O | 97% | 96% | 9%
25 | Oc1ccccc1CNCC(O)c1cc(C(F)(F)F)cc(C(F)(F)F)c1 (stereo not given) | 99% | 100% | 15%
26 | O=C(/C=C/c1ccc(Cl)c(Cl)c1)NC1CCC(CN2CCC(c3c[nH]c4cc(O)ccc34)CC2)CC1 (stereo not given) | 100% | 98% | 18%
27 | CC[C@H]1CN2CCc3cc(OC)c(OC)cc3[C@@H]2C[C@@H]1C[C@H]1NCCc2c1cc(OC)c(OC)c2Br | 99% | 97% | 45%
28 | Cc1cc(N)nc2cc(CNCCc3ccccc3Br)ccc12.Cl | 100% | 93% | 47%
29 | CCCCCCC(C)(C)c1cc(O)c2c(c1)OC(C)(C)c1ccncc1-2.Cl | 95% | 99% | 4%
30 | Cc1ccc(CC(C)NCC(O)c2cccc(Br)c2)cc1 (stereo not given) | 99% | 97% | 7%
31 | O=S(=O)(NC1CCC(CN2CCC(c3c[nH]c4ccccc34)CC2)CC1)c1ccc(Cl)c(Cl)c1 (stereo not given) | 97% | 32% | 36%
32 | CCC1CN2CCc3cc(OC)c(OC)cc3C2CC1CC1NCCc2c1[nH]c1ccc(O)cc21 (stereo not given) | 99% | 100% | 45%
33 | CN(c1cc(NC(=O)c2ccc(F)cc2)ccn1)C1CCN(Cc2cccc(F)c2)CC1.O=C(O)C(F)(F)F | 100% | 97% | 13%
34 | Cc1[nH]c2ccccc2c1C1=CCN(CCCCCC23CCCc4cccc(c42)NC3=O)CC1 (stereo not given) | 94% | 91% | 11%
35 | COc1ccc(C=CC(=O)NC2CCC(CN3CCC(c4c[nH]c5ccccc45)CC3)CC2)cc1 (stereo not given) | 100% | 61% and 60% | 13% and 30%
36 | CCCCCCCCNCC(O)c1ccc(Cl)c(Cl)c1.Cl (stereo not given) | 99% | 87% | 0%
37 | COc1ccc(CCNCc2ccc3nc(N)c(C)cc3c2)cc1.Cl | 100% | 15% | 0%
38 | Cc1[nH]c2ccc(O)cc2c1C1CCN(CC2CCN(C(=O)/C=C/c3ccc(Cl)c(Cl)c3)CC2)CC1 | 99% | 99% | 23%
39 | CCCCOC(C(=O)OCC1CCCN1C)(c1ccccc1)c1ccccc1 (stereo not given) | 100% | 2% | 3%
40 | Cc1ccc(CC(C)(C)NCC(O)c2cccc(C(F)(F)F)c2)cc1.O=C(O)/C=C/C(=O)O (stereo not given) | 97% | 92% | 19%

Row | Structure (SMILES) | Inhibition (Plasmodium falciparum [1]) | Inhibition (Plasmodium falciparum [2]) | Inhibition (HepG2)
41 | COc1ccc(C(=O)C2CC2CN2CC=C(c3c[nH]c4ccc(OC)nc34)CC2)cc1 (stereo not given) | 98% | 91% | 8%
42 | Brc1cnc(NC2=NCCN2)c(Br)c1.Cl | 99% | 0% | 0%
43 | CCCCCCCc1cc(=O)c2ccccc2[nH]1 | 96% | 94% | 5%
44 | CSc1ccc(C[C@@H](C)NC[C@H](O)c2cccc(Cl)c2)cc1.Cl | 97% | 96% | 8%
45 | O=C(c1cc(C(=O)NCc2ccc(Cl)cc2)c(=O)n(Cc2ccc(Cl)cc2)c1)c1cc(Cl)ccc1O | 80% | 4% | 6%
46 | COc1ccc(CN2CCN(CCOC(c3ccc(F)cc3)c3ccc(F)cc3)CC2)c(O)c1 | 97% | 97% | 6%
47 | CCCCCCc1cc(O)c2c3c(c(=O)oc2c1)CCN(C)C3 | 99% | 66% | 0%
48 | Cc1c(C)c2c(c(C)c1O)CC[C@](C)(C(=O)NC1CCC(CN3CCC(c4c[nH]c5ccccc45)CC3)CC1)O2 (stereo not given in full) | 96% and 85% | 98% and 48% | 24% and 27%
49 | CN(C)CCc1c[nH]c2ccc(C(=O)Nc3ccc(-c4ccncc4)cc3)cc12.O=C(O)CCC(=O)O | 99% | 46% | 23%
50 | O=C(NC1CCN(CC2(c3ccc(Cl)cc3)CCC2)CC1)c1cscn1 | 98% | 95% | 0%
51 | O=C(O)C(F)(F)F.OC1(CNCc2ccccc2)CCN(CCc2c[nH]c3ccc(F)cc23)CC1 | 100% | 4% | 39%
52 | CS(=O)(=O)Nc1ccc2c(C3CCN(CC4CCN(C(=O)/C=C/c5ccc(Cl)c(Cl)c5)CC4)CC3)c[nH]c2c1 | 99% | 70% | 28%
53 | COc1ccc(O)c(CN2CCN(c3cc(C)ccc3C)CC2)c1 | 90% | 86% | 7%
54 | CN(c1cc(NC(=O)c2cccs2)ccn1)C1CCN(Cc2cccc(F)c2)CC1.O=C(O)C(F)(F)F | 94% | 95% | 0%
55 | CC(=O)C1(c2ccccc2)CCN(CCC2(c3ccc(Cl)c(Cl)c3)CN(C(=O)C3CCCCC3)CCO2)CC1 (stereo not given) | 100% | 99% | 3%
56 | COc1cc(NC(=O)c2nn(CCCN3CCC4(CC3)C(=O)NCN4c3ccccc3)cc2-c2ccc(Cl)c(Cl)c2)cc(OC)c1OC | 97% | 75% | 0%
57 | COc1ccc2nc(-c3ccc(F)cc3)cc([C@@H](O)[C@@H]3C[C@@H]4CCN3CC4C=NO)c2c1 (stereo not given in full) | 100% | 94% | 14%
58 | O=C(NC1CCC(CN2CCC(c3c[nH]c4ccccc34)CC2)CC1)c1cc2cccc([N+](=O)[O-])c2[nH]1 (stereo not given) | 100% | 100% | 36%
59 | CC(C)(C)c1cc(/C=C/C(=O)NC2CCC(CN3CCC(c4c[nH]c5ccccc45)CC3)CC2)cc(C(C)(C)C)c1O (stereo not given) | 100% | 100% | 98% and 99%
60 | O=C(/C=C/c1ccc(F)c(C(F)(F)F)c1)N1CCC(CN2CCC(c3c[nH]c4ccccc34)CC2)CC1 | 98% | 1% | 23%
